# Experimental data reported in ChEMBL document CHEMBL3988442, “University of Dundee, Small-Polar-MMV Screening Library” (2021).
# The campaign covered roughly 48,000 compounds. About 13,000 (27%) showed an effect of 50% or more. Some of the results follow.
# Test system: Wolbachia pipientis
# Assay: Anti-Wolbachia Cell-Based Screen
# Assay type: functional
# Parameters: scale not given: in the data most compounds retested in dose-response had high values
# Settings: 5 µM
row,Structure (SMILES),Percent Effect [%]
1,CC(C)CCCC(C)NC(=O)c1ccc(OCC(N)=O)cc1 (configuration not stated),-8.979
2,COc1ccc(OC)c(CNCc2ccnc(N3CCOCC3)c2)c1,119.2
3,CCC(NC(=O)c1c(C(=O)O)cnn1C)c1ccc(C)cc1C (configuration not stated),109.1
4,CNC(=O)N1CCC2(CC1)c1ncc(-c3cccc(F)c3)n1CCN2C.O=C(O)C(F)(F)F,101.8
5,O=C1NCC(CN2CCc3onc(-c4ccc(C(F)(F)F)cc4)c3C2)O1 (configuration not stated),4.598
6,CCn1ccnc1C1CCCN(C(=O)c2sc(C)nc2C)C1 (configuration not stated),-9.404
7,Cc1ccc2oc(C(=O)N3CCCC(c4noc(C)n4)C3)cc2n1 (configuration not stated),-6.015
8,Cc1oncc1C(=O)N1CC[C@H]2[C@H]1CCN2S(C)(=O)=O,102.2
9,COCc1nc(CN2C(=O)OC[C@@H]2C(C)C)no1,7.812
10,O=C(c1cccc2c1OCCO2)N1CCCC(n2cccn2)C1 (configuration not stated),108.1
11,O=C(COc1ccc2c(c1)CCC2)NS(=O)(=O)c1cncc(Br)c1,-16.45
12,CC(C)CNC(=O)c1cc2c(s1)CCN2S(C)(=O)=O,101.5
13,COc1ccc(-c2cn3c(n2)CO[C@@H](CNCc2nccn2C)C3)cc1,1.884
14,Cc1ccc([C@@H]2CN(C(=O)c3ccc[nH]3)C[C@H]2NC(=O)C2CC2)cc1,0.8109
15,CCN1CC[C@@]2(C(=O)N3CCCC3)CCN(S(C)(=O)=O)CC[C@@H]12.O=C(O)C(F)(F)F,-22.27
16,CC(C)N1CCCC(CCCc2ccccn2)(C(=O)O)C1 (configuration not stated),-10.26
17,Cc1cccc(CC(=O)NC2CCN(C(=O)NC(C)(C)C)CC2)c1,5.736
18,Cc1cc(CC(C)Nc2nc(C3CCCC3)nc3c2cnn3C)[nH]n1 (configuration not stated),4.574
19,CCC(C)(NCc1ncc(C(C)C)o1)c1nccs1 (configuration not stated),-9.094
20,CCN(CC)c1ccc(NS(=O)(=O)c2cncc(F)c2)cn1,-6.269
21,CC(C)c1nc(C2CCCN(C(=O)CS(=O)(=O)C(C)C)C2)no1 (configuration not stated),-11.89
22,CC(NC(=O)NCCCn1cccn1)c1ccc2c(c1)NC(=O)CO2 (configuration not stated),-10.21
23,COc1cc(F)c(C(C)NC(=O)c2cccnc2C)cc1OC (configuration not stated),-13.32
24,Cc1cnn(CC2CCCN2CC(=O)Nc2nncs2)c1 (configuration not stated),1.96
25,CNC(=O)c1ccc(NC2CCN(CC(F)(F)F)C2=O)cc1Cl (configuration not stated),5.324
26,COc1cc(C(=O)Nc2c(C)noc2C)ccc1C,5.924

row,Structure (SMILES),Percent Effect [%]
1,CC(C)c1nnc(NCc2ccsc2)o1,-7.753
2,O=C(O)C(F)(F)F.O=C(O)C(F)(F)F.O[C@H]1CCN(CC2CC2)[C@H]1Cc1ccncc1,1.351
3,Cc1cc(-c2nn3c(C4CC4)nnc3s2)on1,189.6
4,COc1ccc(-c2ccoc2)cc1CNC1CCCC1,10.39
5,Cc1cccc(CN2CCC(Cc3ccccc3F)CC2)n1,-1.449
6,Cc1ccc(CN2CC[C@H]3[C@H]2CCN3S(=O)(=O)C2CC2)s1.O=C(O)C(F)(F)F,-4.175
7,O=C(NCC1CC1)C1CN(c2ncccn2)Cc2ccnn2C1.O=C(O)C(F)(F)F.O=C(O)C(F)(F)F (configuration not stated),106
8,O=C(c1cccnc1)N1Cc2[nH]nc(COCCO)c2C1,-11.56
9,Cc1ccc(-n2cc(CN3CCOCC3)c(-c3cccc(C)c3)n2)cc1,0.1947
10,COCC1CN(S(=O)(=O)c2cccs2)Cc2ncnn2C1 (configuration not stated),-4.986
11,CCc1cnc(N)nc1NCCC(=O)NC1CCCCC1,31.74
12,CC1c2ncc(COCc3ccccn3)n2CCN1C1CCCC1.O=C(O)C(F)(F)F.O=C(O)C(F)(F)F (configuration not stated),16.64
13,Cc1nc(CN2CC[C@H](OCC3CC3)[C@@H]2Cc2cccnc2)cs1.O=C(O)C(F)(F)F.O=C(O)C(F)(F)F,110.4
14,CC(C)(C)c1cn2nc(N3CCC[C@@H]3CO)sc2n1,-4.736
15,Cc1n[nH]c(CCC(=O)N2CCOC(Cc3ccc(F)cc3)C2)c1C (configuration not stated),14.83
16,Cn1nccc1CNC(=O)Cn1nc(C(F)(F)F)cc1C1CC1,104.1
17,CCN(Cc1noc(C)n1)C(=O)CCc1scnc1C,1.92
18,Cc1cc(-c2cc(F)ccc2C(=O)O)nc(C2CCCN(C)C2)n1 (configuration not stated),126.1
19,Cc1cc(N2CCC(c3nnc(CN(C)C)n3C3CC3)CC2)ccn1,1.365
20,Cc1ncsc1C(=O)N1CCc2nnc(C3CCCCN3C)n2CC1 (configuration not stated),103.3
21,CNC(=O)C1(N2CCC[C@H]2C(=O)NC2CC2)CCCCC1.Cl,-3.847
22,CC(C)N(C)Cc1cnc2n1CCN(Cc1ccsc1)C2.O=C(O)C(F)(F)F.O=C(O)C(F)(F)F,107.2
23,CCOCC1CN(C(=O)c2ccncn2)Cc2cnn(C)c21.O=C(O)C(F)(F)F (configuration not stated),-8.665
24,O=C1CCC2(CCOC2)CN1Cc1ccc2nsnc2c1 (configuration not stated),-12.42
25,CN(Cc1ccco1)C1COC2(CCN(Cc3nccs3)CC2)C1.O=C(O)C(F)(F)F.O=C(O)C(F)(F)F (configuration not stated),98.22
26,CC(C)NC(=O)CNC(=O)c1csc(Cc2ccccc2F)n1,109.5

row,Structure (SMILES),Percent Effect [%]
1,Cc1cc2nc(-c3cn(C4CCNCC4)nn3)[nH]c2cc1C,-3.563
2,N#Cc1ncn(CCC(=O)Nc2cc(Cl)ccc2Cl)n1,94.62
3,O=C(O)C(F)(F)F.O=C1CC(c2ccccc2)C2(CCN(CC3CC3)CC2)N1 (configuration not stated),-11.51
4,Cc1ccc(C(=O)NS(C)(=O)=O)cc1S(C)(=O)=O,-7.611
5,CCOC(=O)C1CCN(Cc2csc(C(C)(C)C)n2)CC1,-1.919
6,CC(=O)N1CCN(CC2CCOc3ccccc3C2)CC1 (configuration not stated),-15.11
7,COCCN(C)c1ccc(NCc2cccnc2)nc1,-2.901
8,c1ccc2c(c1)OCCC2NCc1ccc(N2CCOCC2)cc1 (configuration not stated),6.608
9,O=C(NCC1CC1)c1cc2c(s1)CCN2c1ncccn1,107.3
10,O=C(CC1CCN(c2cccnn2)CC1)Nc1nncs1,96.76
11,O=C(c1ccc2c(c1)CCC2)N1CCCCC1C1OCCO1 (configuration not stated),-21.29
12,O=C(NCCN1CCC(c2cccs2)CC1)c1ccc(F)cc1Cl,122.6
13,CCOc1ccc(C#N)cc1NCC(=O)Nc1cc(C)no1,4.952
14,O=C(CCc1ccccc1)N1CCN(C(=O)c2ccc[nH]2)CC1,0.009024
15,Cc1nccn1-c1ccc(C(C)NCc2ncc[nH]2)cc1 (configuration not stated),-20.7
16,CN(C)CC(=O)N1CCc2ncnc(-c3cncnc3)c2CC1.O=C(O)C(F)(F)F,2.289
17,CC(=O)N1CCCC1c1nccnc1NCc1cccnc1 (configuration not stated),106.4
18,O=C(NCCN1CCOCC1)c1ccnn1-c1ccc2ccccn12.O=C(O)C(F)(F)F,-0.1496
19,Cc1ccc(CN(CCCn2ccnc2)Cc2c[nH]cn2)s1.O=C(O)CC(O)(CC(=O)O)C(=O)O,-8.779
20,CNc1cncc(C2CCCN2Cc2ccnc(C)n2)n1 (configuration not stated),94.65
21,Cn1nc(Cn2ccnc2)c2c1CN(c1ncccn1)C2.O=C(O)C(F)(F)F,-4.507
22,O=C(CSc1ccc2c(c1)OCCO2)NS(=O)(=O)c1ccccc1,-10.89
23,Oc1ccc2oc3c(c2c1CN1CCOCC1)CCCC3,6.402
24,CC(C)c1ccc(OCn2ccc(C(=O)N3CCCC3)n2)cc1,-7.702
25,CCOc1ccnc(N2CCN(C(=O)c3cc(Cl)c[nH]3)CC2)n1,-0.9133
26,CC(NCc1ccc(OCC(N)=O)cc1)c1ccc(Cl)c(Cl)c1.Cl (configuration not stated),11.22

row,Structure (SMILES),Percent Effect [%]
1,CS(=O)(=O)NC(=O)c1cnc2c(cnn2C2CCCC2)c1,-4.215
2,Cc1nn(C)c(C)c1C1CCCN1C(=O)c1cnc2n[nH]c(C)c2c1 (configuration not stated),-6.27
3,Cc1c(C(=O)N2CC(O)C2)nnn1-c1cccc2cnccc12,-2.34
4,NC(=O)c1cncc(Oc2cccc(CN3CCCC3)c2Cl)n1,9.192
5,CNC(=O)[C@@H](c1ccccc1)N1CCC[C@H]1C(=O)NCc1ccccn1.Cl.Cl,-0.04544
6,CN(C)C(=O)c1cccc(NC(=O)CN2CCCCC2C2OCCO2)c1 (configuration not stated),-9.797
7,CC(=O)Nc1nc2c(s1)C(C)(C)Nc1ccccc1S2,66.2
8,O=C(NCc1ccccn1)N1CC=C(c2ccccc2)CC1,32.63
9,O=C(O)C1(Cc2cc(-c3ccc(F)cc3F)no2)CCOCC1,-11.85
10,Cc1cc(NC(=O)N2CCN(c3cccs3)CC2)ccc1C(N)=O,6.081
11,CCN(Cc1ccc2c(c1)OCO2)C(=O)c1ccc(C)[nH]c1=O,-8.548
12,CCc1cc(N[C@H]2CCC[C@H]2CO)n2nccc2n1,-20.55
13,CCCOC1CCCN(C(=O)c2[nH]nc(C)c2Br)C1 (configuration not stated),-6.367
14,Cc1c(C(=O)NCCC(=O)N2CCCC2)oc2c(F)cccc12,5.296
15,Cc1ccc(CN2CC[C@H](c3nc4cccc(C(N)=O)c4[nH]3)C2)cc1,-7.444
16,CN(CC1(CO)CCC1)C(=O)c1cc(COc2ccccc2F)[nH]n1,109.5
17,Cc1cc(CN(CC(N)=O)CC(C)C)on1,-7.292
18,Cc1nc(CCCNC(=O)c2c(F)cccc2Br)n[nH]1,89.06
19,O=C(NC1CC1)N1CCc2ccc(=O)n(CCN3CCCC3)c2CC1.O=C(O)C(F)(F)F,-8.445
20,Cc1c(Cn2cc(Cl)c(N)n2)cnn1C,-4.897
21,CCOC(=O)c1cccc(N2CCCC3(CCC(=O)N(C4CC4)C3)C2)n1 (configuration not stated),78.13
22,O=C(O)c1cccc(N2CCC(Oc3cccc(F)c3)CC2)n1,3.827
23,Cn1c(CC2CCS(=O)(=O)C2)nnc1SCCOc1cccc(Cl)c1 (configuration not stated),-0.5002
24,O=C(Nc1ccc(Cl)cc1C(=O)NCCN1CCOCC1)c1ccco1,134.1
